Screening data as filed in PubChem.
Sampled rows, rich in hits. Any-hit rate of the full collection: about 3%.
SENP6 inh = SENP6 protease inhibition; Recombinant SENP6 catalytic domain, aminoluciferin luminescence; inhibition, % at 10 µM; 330,000 compounds, 1.8% hits; AID 2599;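 active = inhibition above about 50% at the single tested dose, limit read from the data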;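 note: plate controls were DMSO wells with enzyme for no effect and DMSO wells lacking enzyme for full effect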
SENP8 block-1 = inhibitors of human SENP8 protease | Q96LD8 | recombinant SENP8, Nedd8 substrate fluorescence | inhibition, % at 20 µM | 360,000 compounds, 0.64% hits; in the data active = inhibition mostly above about 40%, no sharp cut-off; inactive = mostly below about 27%
Target sequence (Q96LD8 whole entry, looked up): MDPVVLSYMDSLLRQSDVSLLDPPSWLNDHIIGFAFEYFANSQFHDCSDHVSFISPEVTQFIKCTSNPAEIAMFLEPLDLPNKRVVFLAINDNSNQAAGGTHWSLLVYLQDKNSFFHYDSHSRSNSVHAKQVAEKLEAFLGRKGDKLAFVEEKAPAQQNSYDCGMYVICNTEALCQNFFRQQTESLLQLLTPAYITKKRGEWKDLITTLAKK
SENP7 inh = SENP7 protease inhibition. Q9BQF6. recombinant SENP7, Z-RLRGG-aminoluciferin luminescence, 40 min. inhibition, % at 5 µM. 330,000 compounds, 1.5% hits. AID 434973;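 active = inhibition above about 50% at the single test dose, limit read from the data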;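 note: plate controls were DMSO with enzyme for no effect and no enzyme buffer wells for full effect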
SENP8 block-2 = inhibitors of human SENP8 protease | Q96LD8 | purified SENP8, Z-RLRGG-aminoluciferin cleavage, luminescence | inhibition, % at 10 µM | 330,000 compounds, 1.2% hits | AID 2540; in the data active = inhibition above about 50%
PPC-1+TRAIL kill = kills PPC-1 cancer cells in the presence of TRAIL. PPC-1 cells + TRAIL, ATPLite viability luminescence. cell killing (% activity), % at 4 µM or 5 µM. 220,000 compounds, 0.41% hits. AID 1443;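 active = cell killing above 50% in the first pass at 4 µM, then a duplicate retest at 5 µM averaging 50% or more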;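 note: plate controls were cells with TRAIL plus DMSO for no effect and medium-only wells lacking cells for full effect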
C8 TRAIL sens = caspase-8 TRAIL sensitization. NB7+C8 cells + TRAIL, ATPlite viability luminescence. inhibition (viability loss, TRAIL sensitization), % at 10 µM. 360,000 compounds, 1% hits. AID 624354;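 active = compounds causing at least 50% loss of cell viability in the single-dose screen, relative to plate controls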
SENP8 conf = human SENP8 inhibition, confirmed; shares compounds with SENP7 inh; Recombinant SENP8, Z-RLRGG-aminoluciferin luminescence, 60 min; inhibition, % at 12.5 µM; 6,200 compounds, 40% hits; AID 488912;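 active = mean inhibition across replicates above about 50%, limit read from the data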
SENP6 confirm = human SENP6 inhibition, confirmed | inhibition, % at 12.5 µM | shares compounds with SENP7 inh | recombinant SENP6, Z-RLRGG-aminoluciferin luminescence | 6,200 compounds, 58% hits
SENP7 conf = confirmation of human SENP7 protease inhibitors | 6,200 compounds, 69% hits | recombinant SENP7, Z-RLRGG-aminoluciferin luminescence, 40 min | shares compounds with SENP7 inh | inhibition, % at 12.5 µM
Casp3 select = inhibits human caspase-3 in SENP selectivity test; purified caspase-3, Z-DEVD-aminoluciferin luminescence, 60 min; inhibition, % at 12.5 µM; shares compounds with SENP7 inh; 6,200 compounds, 60% hits;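 active = mean inhibition above about 50%, limit read from the data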;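 note: plate controls were enzyme with DMSO for no effect and wells without caspase-3 for full effect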
Target sequence (P42574 28-227 limits assumed): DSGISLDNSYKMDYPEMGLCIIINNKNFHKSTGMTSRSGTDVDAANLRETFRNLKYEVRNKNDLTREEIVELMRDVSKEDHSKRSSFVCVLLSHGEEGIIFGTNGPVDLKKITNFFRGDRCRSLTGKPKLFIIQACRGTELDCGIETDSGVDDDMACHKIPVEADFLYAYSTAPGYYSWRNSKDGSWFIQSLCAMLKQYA
Luc interf = counter-screen for SENP inhibitors: luminescence interference | AID 488919 | shares compounds with SENP7 inh | 6,200 compounds, 39% hits | Pre-incubated SENP8/Z-RLRGG-aminoluciferin, luciferase luminescence interference | inhibition, % at 12.5 µM;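 active = mean inhibition above about 50% when retested at one dose, limit read from the data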;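 note: plate controls were DMSO wells with completed reaction for no effect and substrate without enzyme for full effect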
Numbers without * were called inactive.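 Rule for the calls, unless noted: active = mean inhibition above about 50% in the one-dose retest (limit read from the data); inactive = the rest.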

`COc1ccc(/C=N/Nc2nccnc2Cl)c(OC)c1` gave SENP6 inh 93*, SENP8 block-1 -161, SENP7 inh 98*, SENP8 block-2 91*, PPC-1+TRAIL kill 16, C8 TRAIL sens 3, SENP8 conf 96*, SENP6 confirm 97*, SENP7 conf 103*, Casp3 select 98* and Luc interf 95*.
N/C(=N\OC(=O)CCC1CCCC1)c1ccccn1 was read as SENP6 inh 87*, SENP8 block-1 7, SENP7 inh 68*, SENP8 block-2 67*, PPC-1+TRAIL kill 8, C8 TRAIL sens -1, SENP8 conf 82*, SENP6 confirm 80*, SENP7 conf 95*, Casp3 select 91* and Luc interf 83*.
CCOC(=O)CN(c1cc([N+](=O)[O-])ccc1OC)S(C)(=O)=O was read as SENP6 inh -2, SENP8 block-1 14, SENP7 inh 2, SENP8 block-2 -3, PPC-1+TRAIL kill 7 and C8 TRAIL sens 0.
`Cc1nc2ccccc2c2oc(C(=O)N3CCc4ccccc43)cc12` gave PPC-1+TRAIL kill 26.
CSc1ccc(/C=C/C(=O)c2ccc(NC(=O)C(C)C)cc2)cc1 was read as SENP6 inh 0, SENP8 block-1 -413, SENP7 inh 8, SENP8 block-2 -8, PPC-1+TRAIL kill 16 and C8 TRAIL sens -21.
Screening O=C(NCCOc1ccccc1Cl)c1cccc2c1C(=O)c1ccc(Cl)cc1S2(=O)=O returned SENP6 inh -5, SENP8 block-1 8, SENP7 inh 3, SENP8 block-2 -1 and C8 TRAIL sens 38.
For CC(=O)Nc1cc(NC(C)=O)cc(C(=O)N2CCCC3CCCCC32)c1 (stereo not given) the results were SENP6 inh -5, SENP8 block-1 -2, SENP7 inh -6, SENP8 block-2 5 and C8 TRAIL sens 11.
For Oc1c(C=Nc2cccnc2)sc2ccccc12 the results were SENP6 inh 78*, SENP8 block-1 -195, SENP7 inh 13, SENP8 block-2 58*, PPC-1+TRAIL kill 27, C8 TRAIL sens 14, SENP8 conf 7, SENP6 confirm 73*, SENP7 conf 95*, Casp3 select 81* and Luc interf 75*.
Screening COc1ccc(NC(=O)Nc2ccccc2SC)cc1 returned SENP6 inh 96*, SENP8 block-1 20, SENP7 inh 98*, SENP8 block-2 92*, PPC-1+TRAIL kill 12, C8 TRAIL sens 35, SENP8 conf 95*, SENP6 confirm 96*, SENP7 conf 101*, Casp3 select 96* and Luc interf 16.
For CCCC(=O)c1cc(F)c(N2CCN(S(=O)(=O)c3ccccc3)CC2)cc1C the results were SENP6 inh -10, SENP8 block-1 12, SENP7 inh 7, SENP8 block-2 -5, PPC-1+TRAIL kill 15 and C8 TRAIL sens 7.
Screening CC1CC(Nc2cccc(O)c2)=CC(=O)O1 (stereo not given) returned SENP6 inh -7, SENP8 block-1 -1, SENP7 inh 2, SENP8 block-2 -3, PPC-1+TRAIL kill 20 and C8 TRAIL sens 3.
NC(=O)c1ccc(N=Nc2c(-c3ccccc3)[nH]n(-c3ccccc3)c2=O)cc1 was read as SENP6 inh -7, SENP7 inh 10, SENP8 block-2 -3 and PPC-1+TRAIL kill 9.
